Experimental data as given in ChEMBL document CHEMBL4513216, “Probing the Open Global Health Chemical Diversity Library for Multistage-Active Starting Points for Next-Generation Antimalarials” (ACS Infect Dis, 2020).
Out of some 69,000 compounds screened, about 8,600 (12%) showed an effect of 50% or more. For the sample, strong results were picked, then their nearest neighbours and some compounds at random.

What follows are molecules tested on Plasmodium berghei (assay: Screen against P. berghei liver stage (PbLuc), transformed with Luciferase, at 10uM). Conditions: tested at 10 uM.
Type: functional, HepG2

| SMILES | INHIBITION [%] |
| --- | --- |
| O=C(C[C@@H]1COC[C@H]2CN(Cc3cccnc3)C[C@@H]12)NCC1CC1 | 54.4 |
| COc1cc(-n2cccc2)c(Cl)cc1C(N)=O | -90.8 |
| Cc1noc(C)c1CN1CCn2cc(CNc3ccccn3)nc2C1 | 88.1 |
| CC(C)c1ccc(OCCC(=O)N2CCCN(C(N)=O)CC2)cc1 | -4 |
| NC(=O)N1C[C@H](NC(=O)c2cscn2)[C@@H]2OCCC[C@@H]21 | 60.2 |
| CC(C)Oc1ccc(CNC(=O)CN(C)S(C)(=O)=O)cc1F | 13.375 |
| O=C1C(N2CC[C@@H](O)C2)CCCN1Cc1cccc(C(F)(F)F)c1 (some centres not stated) | 77.8 |
| O=C1CC2(CCN(C(=O)c3ccncc3)CC2)Oc2c(Cl)cc(Cl)cc21 | -29 |
| O=C(COc1ccccc1F)NCCC(O)c1ccoc1 (configuration not stated) | -16.9 |
| CN(C)C(=O)[C@@H]1CCO[C@@H]2CCN(Cc3ccccc3)C[C@@H]21 | -11.5 |
| CCn1cc(-n2cc3nc(N4CCC(O)CC4)[nH]cc-3c2=O)cn1 | -10.6 |
| CCn1nc(C)c(NC(=O)c2nnn(Cc3ccccc3)c2OC)c1C | 27.5 |
| CC(=O)N1CCC12CCN(Cc1ccco1)CC2 | 9.97 |
| CCOC(=O)C1CCN(c2cc(C(=O)N3CCCCC3)nc(C)n2)CC1 | 9.52 |
| Cn1nnc2c1C(COCC1CC1)CN(C(=O)[C@H]1CCCO1)C2 (some centres not stated) | 68.9 |
| Cc1ccc(C(=O)NC(CN2CCCC2=O)c2ccccc2)cn1 (configuration not stated) | 15.3 |
| CNS(=O)(=O)c1ccc(CN2CCC(c3ccncc3)CC2)cc1 | 54.1 |
| Cc1nnc(NCc2cccc(OCC3CCCO3)c2)c(C#N)c1C (configuration not stated) | 1.74 |
| COCC(=O)N1CCCC(c2cc(C(F)F)n3ncnc3n2)C1 (configuration not stated) | 59.3 |
| CN(Cc1nnc2n1CCC2)S(=O)(=O)c1cc(Br)ccc1Br | 30.9 |
| Cc1nn(CCO)cc1CN1CCC(N2CCC(O)CC2)CC1 | 50.5 |
| O=C(C1CC1)N1CCCC1C1CCN(Cc2ccccc2)CC1 (configuration not stated) | -12.6 |

| SMILES | INHIBITION [%] |
| --- | --- |
| CN(C)Cc1nn(C)c2c1CN(C(=O)Nc1cccc(F)c1)C2 | -36.2 |
| CC(=O)N1CCCC1(C(=O)N1CCCC1)c1cnccn1 (configuration not stated) | 6.35 |
| Cc1ccc(CN2CCN(Cc3ccncc3)[C@@H]3CS(=O)(=O)C[C@@H]32)cc1 | 36.7 |
| Cn1cc(CN2Cc3c(cnn3C)C(COCC3CC3)C2)cn1 (configuration not stated) | 47.9 |
| Cc1cc(C2CCNCC2)nc(-c2ccsc2)n1 | 20.2 |
| COC1(CNC(=O)c2ccsc2)CCSC1 (configuration not stated) | 5.91 |
| CC(C)NC(=O)CNC(=O)N1CCc2c([nH]c3ccc(Cl)cc23)C1 | -22.9 |
| O=C(c1ccoc1)N1CCO[C@]2(CCC[C@@H]2COCc2ccncc2)C1 | -6.23 |
| c1cc(CO[C@@H]2CN(Cc3ccoc3)[C@@H]3CCCO[C@@H]32)ccn1 | 47.5 |
| CC(C(=O)NCc1ccnc(N(C)C)c1)n1cccn1 (configuration not stated) | 49.4 |
| Cn1nc(Cn2cccc2)c2c1CN(Cc1ccoc1)C2 | 24.6 |
| CCCC(C)N(C)C(=O)c1nc(S(C)(=O)=O)n2ccccc12 (configuration not stated) | -8.95 |
| CNC(=O)C1CCN(C(=O)NCCc2ccc(Cl)s2)CC1 | 23.5 |
| Cc1ccc(NC2CCN(C(=O)c3ccco3)CC2)nn1 | -17 |
| CCc1cc(N(C)Cc2ccncn2)n2nc(C)c(C)c2n1 | 42.3 |
| Cc1ncc2c(c1C(=O)O)CCN(c1ncc(F)cn1)C2 | 7.24 |
| Cc1nc(-c2ccco2)ccc1C(=O)NCCCN1CCOCC1 | 24.3 |
| Cn1c(C(=O)N2CCOCC2)nc2c1CCN(c1ncccn1)C2 | 14.2 |
| COc1ccc(CC(C)(O)CNC(=O)Cc2cccs2)cc1 (configuration not stated) | 40.7 |
| COc1ccccc1-c1cc(C(=O)N(C)C)c2cnn(C)c2n1 | -8.9 |
| Cc1c(Cn2cc(Cl)c(N)n2)cnn1C | 17.8 |
| Cc1nc(C)n(CC2CN(CC(=O)Nc3cccnc3)CCO2)n1 (configuration not stated) | -13.2 |

| SMILES | INHIBITION [%] |
| --- | --- |
| Cc1ccc(NC(=O)N2CCCC2)c(OCC2CCCO2)c1 (configuration not stated) | -8.11 |
| COCCS(=O)(=O)NC(C)c1ccc(-n2nc(C)cc2C)cc1 (configuration not stated) | 69.7 |
| COc1ccc2c(c1)NC(C1CCN(C(=O)C(C)C)CC1)NS2(=O)=O (configuration not stated) | -12.3 |
| CC1=Nc2c(c(=O)[nH]n2C2CCCCC2)C(c2cccnc2)S1 (configuration not stated) | 14.2 |
| Cn1ccnc1CN1CCC2(CC1)CC(N1CCCC1)c1ccccc12 (configuration not stated) | 24.6 |
| c1cc(C2CC2)n2cnc(C3CN(Cc4ccncc4)CCO3)c2c1 (configuration not stated) | 51.2 |
| COc1ccc(CC(=O)N2CCC(Nc3ccc(C)nn3)CC2)cc1 | -16 |
| COc1ccc(CN(C)[C@@H]2CN(S(=O)(=O)C(C)C)C[C@H]2O)cc1 | 2.15 |
| COCCCOc1ccc(C(=O)N(C)CCC(C)C)cn1 | 39.7 |
| CC(C)c1cc(NCc2csc(C(C)C)n2)nc(N)n1 | 58 |
| CC(C)OCCCNC(=O)CN1CCN(c2nccs2)CC1 | -20.5 |
| CN(CC(=O)N1CCC(N(C)c2ccccc2)CC1)c1cnccn1 | 9.9 |
| CS(=O)(=O)NCCCN1CCCCC1c1cc2ccccc2[nH]1 (configuration not stated) | 52 |
| Cc1cnn(CC(C)Nc2cnc3ccccc3n2)c1 (configuration not stated) | -26.8 |
| Cn1nc(C#N)c2c1CN(C(=O)c1cccnc1)CCC2 | 9.3 |
| Cc1ccc(CNC(=O)NC(C)CCS(C)(=O)=O)cc1F (configuration not stated) | -1.15 |
| Cn1nc2c(c1NC(=O)c1ccc(Cl)s1)CCC2 | -57.9 |
| CNc1nc(C(=O)N2CCCC(CO)(CCCOC)C2)cs1 (configuration not stated) | 58.6 |
| CS(=O)(=O)c1cc(NC(=O)COc2ccccc2F)cc(C(=O)O)c1 | 1.98 |
| CCc1nc(C)c(CN2CCOC(Cc3cccc4ccccc34)C2)[nH]1 (configuration not stated) | 18.6 |
| CN(c1ncc(C(=O)Nc2ccccc2)c(N)n1)C1CCCCC1 | 47.2 |
| COC(=O)c1cc(C)nc(N2CCN(Cc3ccn(C(C)C)c3)CC2)n1 | 24.2 |

| SMILES | INHIBITION [%] |
| --- | --- |
| CCc1n[nH]c(C(=O)N2CCN(c3ccc4ccccc4c3)CC2)c1C | 61.1 |
| c1ccc2c(c1)CC(N1CCCN(Cc3cccc4nonc34)CC1)C2 | 49 |
| O=C(C1CC=CC1)N1CCc2c(COCc3ccncc3)cncc2C1 | 6.8 |
| COCCC1(CNC(=O)Nc2ccnc(C)c2)CCCC1 | 57.4 |
| CC(C)NCC1OCCc2cn(C)nc21 (configuration not stated) | 55.5 |
| Cc1ccc(CN2CC[C@@H]3OCCN(S(C)(=O)=O)[C@H]3CC2)s1 | 34.5 |
| NC(=O)COc1ccc(CN2CCC3(CC2)[C@H](O)C[C@@H]3O)cc1Cl | 28.7 |
| CC(C)(CO)Nc1c(NCc2ccccn2)c(=O)c1=O | 6.34 |
| CCOC(=O)CNC(=O)c1cc(-c2ccccc2)nc2ncnn12 | -5.22 |
| CCc1nnc(CN2CC(n3cccn3)C2)o1 | -110 |
| Cc1ccc(S(=O)(=O)NC(=O)CCC2CCCO2)cc1 (configuration not stated) | -7.35 |
| O=C(Cc1ccccn1)N1CCc2nc(-c3cnccn3)nc(O)c2C1 | 5.69 |
| COc1ccc(CC2CN(C3CCSCC3)CCO2)cc1 (configuration not stated) | 35.4 |
| CCOC1CC2(CCN(C(C)=O)CC2)c2cc(F)ccc21 (configuration not stated) | -33.9 |
| NC(=O)CN1CCCC(Cc2ccc(N)nn2)C1 (configuration not stated) | 8.72 |
| Cc1n[nH]c2c1C(c1cnn(C)c1)SCC(=O)N2 (configuration not stated) | -2.37 |
| CNC(=O)c1cc2c(nc1N(C)C)CCN(c1ncccn1)CC2 | 63.8 |
| COc1ccc(CNC(=O)NCCc2nc(C)c(C)s2)cn1 | 31.2 |
| O=C(CCn1cnc2cc(F)c(F)cc21)N1CCN(C2CC2)CC1 | -27.6 |
| CCOC(=O)N1CC(=O)N(Cc2cccc(OC)c2OC)CC(O)C1 (configuration not stated) | 0.284 |
| c1ccc(-c2nnc(CN3CCOC(Cn4cccn4)C3)o2)cc1 (configuration not stated) | 0.914 |
| Cc1cc(C)cc(N2CCN(Cc3cccc(CCN)c3)CC2=O)c1 | 2.18 |

| SMILES | INHIBITION [%] |
| --- | --- |
| CC1c2ncc(CNC(=O)C3CC3)n2CCN1Cc1cnn(C)c1 (configuration not stated) | -8.94 |
| CCn1cc(C(=O)NCc2ccc3c(c2)OCO3)c(C)n1 | 3.52 |
| COc1ccc2nnc(CCCC(=O)NCCc3ccccn3)n2n1 | 51.9 |
| CNc1cc(N2CCCC2CNCc2cccc(C(N)=O)c2)ncn1 (configuration not stated) | 39.5 |
| Cc1ccc(C(=O)N(C)Cc2csc(Br)c2)c(=O)[nH]1 | 21.8 |
| CCC(=O)N1CCC2(CC1)C(=O)N(C)CCN2Cc1csc(C)n1 | 13.6 |
| Cc1ccc(-c2noc(CN3CCC(N4CCNC4=O)CC3)n2)cc1 | 86.8 |
| Cc1ccc(F)c(NC(=O)NCCCn2nc3ccccn3c2=O)c1 | -0.113 |
| Cc1ccc(CN2C[C@@H](OCc3csc(C)n3)[C@H]3COC[C@H]32)s1 | -14.4 |
| c1cncc(OCCCNC2COc3ccccc3C2)c1 (configuration not stated) | 38.5 |
| CN(C)c1ncccc1CNC(=O)NCc1cccs1 | 41.2 |
| CCCc1cc(N2CCC(Cc3cccc(C(N)=O)c3)C2)nc(C)n1 (configuration not stated) | 5.67 |
| CCOc1ccc(OCC)c(NCc2cc(C)on2)c1 | 71.2 |
| CCN(CC1CN(Cc2c(C)noc2C)CCO1)c1cccnn1 (configuration not stated) | 44.9 |
| Cc1ccc(CN2CC[C@@H](O)[C@@H]2Cc2ccccc2)o1 | 42.3 |
| COc1cccc2c3c(c(=O)[nH]c12)CC(C)(C)O3 | -6.18 |
| O=C(c1ccccn1)N1CCC(c2nc(O)cc(-c3ccncc3)n2)C1 (configuration not stated) | 19.6 |
| CC(C)(N)C(=O)N1CCC(c2nccnc2Oc2cccc(F)c2)CC1 | 56 |
| Cn1cc(NC(=O)c2cccc3cccnc23)ccc1=O | -10.8 |
